Binding signal data for 26 sequences are collected here from publication doi:10.1101/2024.03.05.583629.

The target in assay [1] is pT7_6His-AlfaTag-HOXD13 (human, UniProt P35453 263-343). Kind of assay: PADIT-seq. To be noted: dsDNA, one strand shown.
The target in assay [2] is pT7_6His-AlfaTag-ZIF268 (human, UniProt P18146 335-423). Description: PADIT-seq. Conditions: dsDNA, one strand shown.

pT7_6His-AlfaTag-HOXD13, sequence (P35453 263-343): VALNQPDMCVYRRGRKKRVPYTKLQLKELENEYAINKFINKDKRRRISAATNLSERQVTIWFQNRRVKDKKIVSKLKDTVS

Turning to “CTCGAGGATATCAAGATCTGGCCTCGGCCGCCAGCGCGGAACCTCTAGCTAGCCGACTCACTATAGGGATAATCGCCCTGAGCAAAGACC”, the binding signal was -0.898 ± 0.171 log2FC in assay [1] and 0.462 ± 0.139 log2FC in assay [2].

Turning to “CTCGAGGATATCAAGATCTGGCCTCGGCGTTTTAGTGGGAACCTCTAGCTAGCCGACTCACTATAGGGATAATCGCCCTGAGCAAAGACC”, the values for the binding signal in assay [1] and in assay [2] were 1.76 ± 0.0845 log2FC and 0.0814 ± 0.0894 log2FC, respectively.

For “CTCGAGGATATCAAGATCTGGCCTCGGCATATGGGCGGGAACCTCTAGCTAGCCGACTCACTATAGGGATAATCGCCCTGAGCAAAGACC”, the binding signal is -0.745 ± 0.103 log2FC in assay [1] and 0.0376 ± 0.0849 log2FC in assay [2].

In the case of “CTCGAGGATATCAAGATCTGGCCTCGGCGAATTAAAAGGAACCTCTAGCTAGCCGACTCACTATAGGGATAATCGCCCTGAGCAAAGACC”, the binding signal in assay [1] came out at 1.47 ± 0.0704 log2FC; in assay [2], 0.0118 ± 0.0724 log2FC.

“CTCGAGGATATCAAGATCTGGCCTCGGCCGCCTAAAAGGAACCTCTAGCTAGCCGACTCACTATAGGGATAATCGCCCTGAGCAAAGACC”: the binding signal in assay [1] was -0.524 ± 0.115 log2FC; in assay [2] it was 0.0248 ± 0.0968 log2FC.

For “CTCGAGGATATCAAGATCTGGCCTCGGCGCGTGGGGTGGAACCTCTAGCTAGCCGACTCACTATAGGGATAATCGCCCTGAGCAAAGACC”, the binding signal in assay [1] was -1.1 ± 0.157 log2FC; in assay [2] it was 1.28 ± 0.111 log2FC.

For the sequence “CTCGAGGATATCAAGATCTGGCCTCGGCCGCCCAATGGGAACCTCTAGCTAGCCGACTCACTATAGGGATAATCGCCCTGAGCAAAGACC”, the binding signal in assay [1] is -0.785 ± 0.113 log2FC; in assay [2], 0.0226 ± 0.0907 log2FC.

Take “CTCGAGGATATCAAGATCTGGCCTCGGCCTTTTACGCGGAACCTCTAGCTAGCCGACTCACTATAGGGATAATCGCCCTGAGCAAAGACC”: the binding signal in assay [1] came to 1.9 ± 0.0733 log2FC; in assay [2], 0.0363 ± 0.0782 log2FC.

As for “CTCGAGGATATCAAGATCTGGCCTCGGCGTTTTAACGGGAACCTCTAGCTAGCCGACTCACTATAGGGATAATCGCCCTGAGCAAAGACC”, the binding signal was determined as 1.81 ± 0.0879 log2FC in assay [1] and 0.0881 ± 0.0918 log2FC in assay [2].

As to “CTCGAGGATATCAAGATCTGGCCTCGGCAAATGGGCGGGAACCTCTAGCTAGCCGACTCACTATAGGGATAATCGCCCTGAGCAAAGACC”, the binding signal was -0.536 ± 0.104 log2FC in assay [1] and 0.157 ± 0.0868 log2FC in assay [2].

Turning to “CTCGAGGATATCAAGATCTGGCCTCGGCTGGCTAAAAGGAACCTCTAGCTAGCCGACTCACTATAGGGATAATCGCCCTGAGCAAAGACC”, the binding signal in assay [1] is -0.708 ± 0.106 log2FC; in assay [2] it was 0.0373 ± 0.0882 log2FC.

For the sequence “CTCGAGGATATCAAGATCTGGCCTCGGCTCGTGGGCGGGAACCTCTAGCTAGCCGACTCACTATAGGGATAATCGCCCTGAGCAAAGACC”, the binding signal in assay [1] is -0.771 ± 0.106 log2FC; in assay [2] it was 2.74 ± 0.0778 log2FC.

Turning to “CTCGAGGATATCAAGATCTGGCCTCGGCCGCTTTCGCGGAACCTCTAGCTAGCCGACTCACTATAGGGATAATCGCCCTGAGCAAAGACC”, the binding signal in assay [1] was -1.06 ± 0.128 log2FC; in assay [2] it was 0.0116 ± 0.104 log2FC.

“CTCGAGGATATCAAGATCTGGCCTCGGCCTTTTATGCGGAACCTCTAGCTAGCCGACTCACTATAGGGATAATCGCCCTGAGCAAAGACC”: the figures for the binding signal in assay [1] and in assay [2] were 1.88 ± 0.0756 log2FC and 0.00428 ± 0.0795 log2FC, respectively.

With “CTCGAGGATATCAAGATCTGGCCTCGGCCTTTTACGGGGAACCTCTAGCTAGCCGACTCACTATAGGGATAATCGCCCTGAGCAAAGACC”, the binding signal in assay [1] is 3.14 ± 0.0784 log2FC; in assay [2], 0.0515 ± 0.0862 log2FC.

“CTCGAGGATATCAAGATCTGGCCTCGGCCCTGTAAAAGGAACCTCTAGCTAGCCGACTCACTATAGGGATAATCGCCCTGAGCAAAGACC”: the binding signal in assay [1] was 2.46 ± 0.085 log2FC; in assay [2], 0.046 ± 0.0931 log2FC.

For the sequence “CTCGAGGATATCAAGATCTGGCCTCGGCACCGTAAAAGGAACCTCTAGCTAGCCGACTCACTATAGGGATAATCGCCCTGAGCAAAGACC”, the values for the binding signal in assay [1] and in assay [2] were 1.91 ± 0.0753 log2FC and 0.0818 ± 0.0804 log2FC, respectively.

With “CTCGAGGATATCAAGATCTGGCCTCGGCAGGTTAAAAGGAACCTCTAGCTAGCCGACTCACTATAGGGATAATCGCCCTGAGCAAAGACC”, the results for the binding signal in assay [1] and in assay [2] were 0.752 ± 0.0728 log2FC and 0.0674 ± 0.0711 log2FC, respectively.

As to “CTCGAGGATATCAAGATCTGGCCTCGGCCGCGCCCGCGGAACCTCTAGCTAGCCGACTCACTATAGGGATAATCGCCCTGAGCAAAGACC”, the binding signal in assay [1] is -1.09 ± 0.134 log2FC; in assay [2] it was 0.0207 ± 0.105 log2FC.

Regarding “CTCGAGGATATCAAGATCTGGCCTCGGCATTTTACGTGGAACCTCTAGCTAGCCGACTCACTATAGGGATAATCGCCCTGAGCAAAGACC”, the binding signal in assay [1] turned out to be 2.63 ± 0.0745 log2FC; in assay [2], 0.139 ± 0.0815 log2FC.

In the case of “CTCGAGGATATCAAGATCTGGCCTCGGCGTTTTAGGCGGAACCTCTAGCTAGCCGACTCACTATAGGGATAATCGCCCTGAGCAAAGACC”, the binding signal in assay [1] is -0.768 ± 0.146 log2FC; in assay [2], 0.0528 ± 0.123 log2FC.

Take “CTCGAGGATATCAAGATCTGGCCTCGGCCGCCCACGTGGAACCTCTAGCTAGCCGACTCACTATAGGGATAATCGCCCTGAGCAAAGACC”: in assay [2], the binding signal worked out at 1.68 ± 0.0823 log2FC.

Turning to “CTCGAGGATATCAAGATCTGGCCTCGGCACCATAAAAGGAACCTCTAGCTAGCCGACTCACTATAGGGATAATCGCCCTGAGCAAAGACC”, the binding signal in assay [1] turned out to be 2.69 ± 0.0753 log2FC; in assay [2] it was 0.0345 ± 0.0841 log2FC.

On to “CTCGAGGATATCAAGATCTGGCCTCGGCATTTTAATCGGAACCTCTAGCTAGCCGACTCACTATAGGGATAATCGCCCTGAGCAAAGACC”, for which the binding signal in assay [1] turned out to be 1.1 ± 0.0894 log2FC; in assay [2], 0.0175 ± 0.09 log2FC.

“CTCGAGGATATCAAGATCTGGCCTCGGCGCGTGGTATGGAACCTCTAGCTAGCCGACTCACTATAGGGATAATCGCCCTGAGCAAAGACC”: the values for the binding signal in assay [1] and in assay [2] were -1.06 ± 0.113 log2FC and 0.45 ± 0.0837 log2FC, respectively.

As to “CTCGAGGATATCAAGATCTGGCCTCGGCCTTTTAAGGGGAACCTCTAGCTAGCCGACTCACTATAGGGATAATCGCCCTGAGCAAAGACC”, the results for the binding signal in assay [1] and in assay [2] were 1.67 ± 0.0786 log2FC and 0.073 ± 0.082 log2FC, respectively.
